From PubChem BioAssay
HCV inhibitor: qHTS Assay for Inhibitors of Hepatitis C Virus (HCV) | Huh7.5.1 HCVcc-Cre infection, luciferase reporter, 44 h | Potency, µM (series often up to 41.8 µM), usual class: inhibitors | actives 3.4% (n = 340,000) | AID 651820, 2012
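Compounds are dispensed onto cells plated 4 h earlier at 1,000 per well, with HCVcc-Cre virus (about 0.5 moi) added next. Following 44 h of culture, luminescent signal is measured for 15 sec after 15 min with substrate at room temperature.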
AmpC detergent: qHTS Inhibitors of AmpC Beta-Lactamase (assay with detergent); actives 0.041% (n = 370,000); Potency, µM (doses to about 114 µM), actives largely listed as inhibitors; AmpC hydrolysis of nitrocefin, absorbance 480 nm, 0.01% Triton; AID 485294, 2010; further: nearly all actives have a fitted effect of over 25% in size
Target sequence (P00811 whole entry, looked up): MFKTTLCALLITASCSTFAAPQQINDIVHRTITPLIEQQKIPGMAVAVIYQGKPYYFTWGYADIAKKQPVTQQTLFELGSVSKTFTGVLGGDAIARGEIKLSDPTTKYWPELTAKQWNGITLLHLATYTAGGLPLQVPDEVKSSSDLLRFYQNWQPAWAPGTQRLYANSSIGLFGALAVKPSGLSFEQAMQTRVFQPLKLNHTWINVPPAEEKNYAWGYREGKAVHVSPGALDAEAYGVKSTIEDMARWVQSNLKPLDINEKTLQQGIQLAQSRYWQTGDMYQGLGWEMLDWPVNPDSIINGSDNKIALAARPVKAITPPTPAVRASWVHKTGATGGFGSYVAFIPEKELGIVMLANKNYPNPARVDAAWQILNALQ
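AmpC (5.3 nM in the dispensed reagent) in 20 mM phosphate pH 7.0 with 0.01% (detergent screen) or 0.0001% Triton X-100 was preincubated with compounds for 15 min at room temperature. Nitrocefin was then added from an 800 uM solution, and hydrolysis was followed at 480 nm.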
AmpC no deterg: qHTS Inhibitors of AmpC Beta-Lactamase (assay without detergent); AmpC nitrocefin hydrolysis, absorbance 480 nm, 0.0001% Triton; Potency, µM (highest dose often 57.1 µM), usual class: inhibitors; actives 0.52% (n = 330,000); AID 485341, 2010; further: nearly all actives have a fitted effect of over 20% in size
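20 mM phosphate pH 7.0 + 0.01% (detergent screen) or 0.0001% Triton X-100; 5.3 nM AmpC reagent; cpd preinc 15 min RT; nitrocefin (800 uM stock) to start; A480 q20 s × 4 min; Activity was normalised to no-enzyme and no-compound control wells.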
HCMV antiviral: qHTS Assay for inhibitors of the human cytomegalovirus (HCMV). activity change, negative = inhibition, % at 57.5 µM. HFF cells, HCMV-luciferase reporter, 72 h; stronger effect = lower value. actives 4.5% (n = 410,000). AID 1259415, 2018; in the data active means activity change below about -60%; inconclusive means no clear call, values can overlap the other calls; inactive means above about -39%
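Two compound doses tested in HFFs infected with HCMV-luciferase, MOI 1 PFU/cell, 72 h at 37C. Lysate luminescence read with OneGlo; data normalized against buffer-only and 10uM Salinomycin inhibitor controls.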
FMDV antiviral: High Throughput Screening for Foot and Mouth Disease Virus Antivirals. FMDV antiviral cell-based qHTS. Potency, µM (titrated, usually from 57.9 µM), usual class: inhibitors. actives 1.2% (n = 410,000); calls by dose curve; tested in HEK293T cells; further: read-out not given here; nearly all actives have a fitted effect of over 45% in size
Each line names hits and unclear results; the compound was inactive in the other large screens; ! = not active in a repeat. Shown are actives, neighbours in structure and some others; about 7.3% of the full set was active somewhere. Unless noted, the call rests on the fitted dose curve; in most records, active means well fitted curve in the direction sought with a large enough effect; inconclusive means small, poorly fitted or top-dose-only effect, or another doubt; inactive means no such curve, though single readings can be large; an effect the other way counts as inactive or inconclusive.

Cc1ccccc1NC(=O)CCc1c(C)nn(-c2ccc(N3CCOCC3)nn2)c1C	HCMV antiviral active
O=C(CCn1c2c(c3ccccc31)CCCC2)NNC(=O)c1ccc(Cl)c([N+](=O)[O-])c1	HCV inhibitor 10µM
COC(=O)[C@@]12C[C@@H](CC(=O)N3CCOCC3)C(=O)N(Cc3ccccc3)C1=CCC(C)(C)C2	none (no result: HCV inhibitor, AmpC detergent, AmpC no deterg)
COc1cc(C(=O)OCc2cc3ccccc3[nH]c2=O)cc(OC)c1OC	HCMV antiviral -86
COc1ccc(C(=O)NN=C2CCCC2)cc1OC	AmpC detergent inconclusive
COc1ccc2sc(N(CCCN(C)C)C(=O)c3ccc(S(=O)(=O)N(C)Cc4ccccc4)cc3)nc2c1	HCV inhibitor 10µM, AmpC detergent inconclusive, AmpC no deterg inconclusive
COCCNC(=O)c1cc2c(=O)[nH]c3ccccc3c2s1	none
CCOC(=O)NC(C(Cl)(Cl)Cl)S(=O)(=O)c1ccccc1 (stereo unspecified)	FMDV antiviral inconclusive
O=S1(=O)CC(N2CCCC2)CN1Cc1cn(Cc2ccc(C(F)(F)F)cc2)nn1 (stereo unspecified)	none (no result: HCV inhibitor, AmpC detergent, AmpC no deterg, FMDV antiviral)
CC(/C=N/NC(=O)c1cc(-c2ccc(C)s2)[nH]n1)=C\c1ccccc1	HCV inhibitor 5.6µM
COc1cc(/C=C/C(=O)OCC(=O)NC(=O)NC2CCCCC2)ccc1OC(F)F	none
CCc1[nH]c(=S)c(C#N)c(-c2ccccc2)c1C(=O)OC	AmpC no deterg 16µM
Cc1nc2ccccc2n1C(c1cccnc1)c1nc2ccccc2[nH]1 (stereo unspecified)	HCMV antiviral -79 (no result: HCV inhibitor, AmpC detergent, AmpC no deterg)
COc1ccc(NC(=O)CSc2cn(CCNC(=O)c3c(F)cccc3F)c3ccccc23)cc1	none (no result: HCV inhibitor, AmpC no deterg)
c1ccc(NN=C(c2ccccc2)c2cccs2)cc1	none (no result: HCV inhibitor, AmpC detergent, AmpC no deterg)
O=c1c2ccccc2nc(N2CCCC2)n1-c1ccc(Cl)cc1	HCV inhibitor inconclusive, HCMV antiviral -63
CCCCn1c(N)c(N(CC)C(=O)c2cccc(OC)c2)c(=O)[nH]c1=O	HCMV antiviral -72
Cc1cc(C)cc(NS(=O)(=O)c2ccc3[nH]cc(C(=O)NCc4ccco4)c(=O)c3c2)c1	AmpC no deterg 16µM, HCMV antiviral -73!
Cn1nnc2cc(NC(=O)Nc3cccc(Cl)c3)ccc21	AmpC detergent inconclusive, HCMV antiviral -102
COc1ccc(C(=O)O)cc1S(=O)(=O)Nc1ccc2cn[nH]c2c1	none (no result: AmpC detergent)
COc1ccc(C(CC(=O)N2CCCC(C)C2)c2c(OC)cc(OC)c3c(-c4ccccc4)cc(=O)oc23)cc1 (stereo unspecified)	HCV inhibitor inconclusive, HCMV antiviral -68
O=C(NCC1Cc2cccc(-c3ncccn3)c2O1)C1CCOC1 (stereo unspecified)	none (no result: HCV inhibitor, AmpC detergent, AmpC no deterg, HCMV antiviral)
CCC1(C2CCN(C(=O)c3ccccc3C)CC2)NC(=O)N(CCc2scnc2C)C1=O (stereo unspecified)	none (no result: HCV inhibitor, AmpC detergent, AmpC no deterg, HCMV antiviral)
O=C(Nc1ccccc1N1CCCCC1)c1ccc(F)cc1	HCV inhibitor inconclusive
Cc1cc2cc(CNC(=O)Nc3ccccc3)ccc2[nH]1	AmpC no deterg 22µM
Cc1ccc(C2(C)NC(=O)N(CC(=O)N3c4ccccc4NC(=O)CC3C)C2=O)cc1 (stereo unspecified)	none
CCCCSc1nnc([C@@H]2CCCN2C(=O)OC(C)(C)C)o1	AmpC detergent 32µM
CCOc1ccc(N(CC(=O)Nc2ccc(C)c(C)c2)S(=O)(=O)c2c(C)noc2C)cc1	HCV inhibitor inconclusive, HCMV antiviral -71, FMDV antiviral inconclusive
COC(=O)C1=CC(=O)N2CCN=C2S1	none (no result: HCV inhibitor, AmpC detergent, AmpC no deterg, FMDV antiviral)
CC(=O)c1ccc(NC(=O)C(C)Oc2ccc(N(C)S(=O)(=O)c3ccc(C)cc3)cc2)cc1 (stereo unspecified)	HCV inhibitor 13µM
Cc1ccc(C(=O)OCc2cc3ccccc3[nH]c2=O)cc1	AmpC detergent inconclusive (no result: FMDV antiviral)
CC(=O)Nc1ccc(S(=O)(=O)N2CCC(n3c(C(F)(F)F)nc4cccnc43)CC2)cc1	none (no result: HCV inhibitor, AmpC no deterg)
O=C(NC(=S)N1CCCC(C(F)(F)F)C1)c1ccc(F)cc1 (stereo unspecified)	HCMV antiviral -66
COc1ccc(OC)c(CNS(=O)(=O)c2cn(C)cn2)c1	none
